# Test results: paper PMC7862700, “An all-to-all approach to the identification of sequence-specific readers for epigenetic DNA modifications on cytosine”
# Key:
# Assay in all cases: DAPPL (digital affinity profiling via proximity ligation, sequencing); 10 mM Tris-HCl pH 7.5, 50 mM NaCl, 1 mM DTT, 4% glycerol, room temperature, 30 min; GST-TFs on glutathione beads, 16-mer random dsDNA library, 0.1% formaldehyde crosslink after washing; high values mean tight binding
# FLI1 = target: T1, FLI1 (Homo sapiens, UniProt Q01543 1-452); details: protein: recombinant; tags: N-terminal GST; dsDNA, one strand shown
# T1 sequence: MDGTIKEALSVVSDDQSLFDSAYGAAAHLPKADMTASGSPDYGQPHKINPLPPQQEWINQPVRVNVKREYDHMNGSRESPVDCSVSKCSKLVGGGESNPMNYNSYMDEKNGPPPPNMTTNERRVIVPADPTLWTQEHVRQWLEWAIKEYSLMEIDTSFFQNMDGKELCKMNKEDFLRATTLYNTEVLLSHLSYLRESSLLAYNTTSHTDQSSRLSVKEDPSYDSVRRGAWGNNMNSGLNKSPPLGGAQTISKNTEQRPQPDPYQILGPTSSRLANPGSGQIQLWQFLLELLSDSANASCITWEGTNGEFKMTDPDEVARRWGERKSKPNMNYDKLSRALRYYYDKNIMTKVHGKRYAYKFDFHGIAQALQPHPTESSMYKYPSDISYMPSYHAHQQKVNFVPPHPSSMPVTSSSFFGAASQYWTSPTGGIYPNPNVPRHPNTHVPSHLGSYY
# Summary of the method: (§1)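 Sequencing on an Illumina NextSeq500 followed washing, crosslinking with 0.1% formaldehyde, proximity ligation (BsaI/T4 ligase, 1 h, 37 °C) and PCR amplification of pools that had been incubated for 30 min at room temperature with 200 nmole of a random double-stranded 16-mer DNA library in Tris/NaCl/DTT/glycerol buffer. Each pool held DNA-barcoded human transcription factors, expressed in yeast as GST fusions and captured on glutathione beads, plus a tag-only sample. Binding signal is a hexamer's read frequency for a factor divided by its frequency in the tag-only sample.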
# ELK1 = target: T2, ELK1 (Homo sapiens, UniProt P19419 1-428); details: protein: recombinant; tags: N-terminal GST; dsDNA, one strand shown
# T2 sequence: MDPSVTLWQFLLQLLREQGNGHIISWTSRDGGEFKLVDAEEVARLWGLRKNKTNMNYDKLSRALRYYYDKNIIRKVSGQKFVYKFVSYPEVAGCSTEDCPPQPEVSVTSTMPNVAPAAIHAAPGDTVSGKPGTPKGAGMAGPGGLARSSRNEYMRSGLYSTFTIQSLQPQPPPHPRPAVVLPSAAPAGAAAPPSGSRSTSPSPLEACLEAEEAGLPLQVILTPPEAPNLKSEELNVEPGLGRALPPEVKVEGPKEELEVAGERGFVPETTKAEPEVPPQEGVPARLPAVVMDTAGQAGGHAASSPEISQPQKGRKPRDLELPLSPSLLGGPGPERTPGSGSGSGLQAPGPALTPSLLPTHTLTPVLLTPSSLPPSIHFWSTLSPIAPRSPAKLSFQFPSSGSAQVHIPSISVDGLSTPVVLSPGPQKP
# Summary of the method: as §1
# GABPA = target: T3, GABPA (Homo sapiens, UniProt Q06546 1-454); details: protein: recombinant; tags: N-terminal GST; dsDNA, one strand shown
# T3 sequence: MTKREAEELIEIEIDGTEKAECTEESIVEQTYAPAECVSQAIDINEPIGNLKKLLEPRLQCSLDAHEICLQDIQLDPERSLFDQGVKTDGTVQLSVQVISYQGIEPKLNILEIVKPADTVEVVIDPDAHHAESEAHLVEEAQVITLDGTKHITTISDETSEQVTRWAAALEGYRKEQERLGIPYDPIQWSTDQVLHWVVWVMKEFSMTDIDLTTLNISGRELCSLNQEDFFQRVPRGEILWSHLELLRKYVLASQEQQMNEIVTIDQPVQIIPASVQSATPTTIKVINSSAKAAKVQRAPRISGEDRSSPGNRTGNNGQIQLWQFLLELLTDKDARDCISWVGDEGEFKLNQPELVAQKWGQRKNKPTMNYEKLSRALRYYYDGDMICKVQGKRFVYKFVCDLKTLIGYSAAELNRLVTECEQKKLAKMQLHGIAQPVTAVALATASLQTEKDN
# Summary of the method: as §1
# ERG = target: T4, ERG (Homo sapiens, UniProt P11308 1-479); details: protein: recombinant; tags: N-terminal GST; dsDNA, one strand shown
# T4 sequence: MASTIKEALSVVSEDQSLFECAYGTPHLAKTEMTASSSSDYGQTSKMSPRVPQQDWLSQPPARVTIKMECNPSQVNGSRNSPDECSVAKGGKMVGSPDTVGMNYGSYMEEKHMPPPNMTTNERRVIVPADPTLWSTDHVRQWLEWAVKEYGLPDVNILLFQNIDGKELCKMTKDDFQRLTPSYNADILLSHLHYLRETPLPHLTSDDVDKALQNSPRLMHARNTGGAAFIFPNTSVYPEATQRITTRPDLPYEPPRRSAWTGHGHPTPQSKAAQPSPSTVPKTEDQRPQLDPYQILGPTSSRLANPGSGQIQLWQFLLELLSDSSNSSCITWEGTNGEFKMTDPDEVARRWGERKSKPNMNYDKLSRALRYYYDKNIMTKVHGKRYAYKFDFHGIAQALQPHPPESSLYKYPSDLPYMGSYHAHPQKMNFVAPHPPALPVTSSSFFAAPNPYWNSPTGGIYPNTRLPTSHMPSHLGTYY
# Summary of the method: as §1
# ELF1 = ELF1 (Homo sapiens, UniProt P32519 1-619); details: protein: recombinant; tags: N-terminal GST; dsDNA, one strand shown
# Chain of ELF1 (P32519 whole entry): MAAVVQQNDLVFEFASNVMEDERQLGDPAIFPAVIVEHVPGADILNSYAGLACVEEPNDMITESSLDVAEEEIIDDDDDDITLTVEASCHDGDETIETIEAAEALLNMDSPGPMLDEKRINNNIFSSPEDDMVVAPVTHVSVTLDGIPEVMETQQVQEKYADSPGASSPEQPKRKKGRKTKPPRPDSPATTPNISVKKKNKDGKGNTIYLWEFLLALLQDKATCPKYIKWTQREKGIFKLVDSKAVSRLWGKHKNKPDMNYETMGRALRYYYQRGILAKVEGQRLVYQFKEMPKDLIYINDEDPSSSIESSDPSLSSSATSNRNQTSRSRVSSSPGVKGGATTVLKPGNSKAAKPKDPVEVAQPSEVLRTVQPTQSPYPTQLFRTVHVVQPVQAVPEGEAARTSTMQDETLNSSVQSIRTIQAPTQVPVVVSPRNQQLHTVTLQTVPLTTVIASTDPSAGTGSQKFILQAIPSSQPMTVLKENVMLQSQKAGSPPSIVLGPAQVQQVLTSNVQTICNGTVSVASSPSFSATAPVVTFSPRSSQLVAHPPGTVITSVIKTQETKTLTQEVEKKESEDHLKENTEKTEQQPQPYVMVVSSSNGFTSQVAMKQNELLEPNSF
# Summary of the method: as §1
# EHF = target: T5, EHF (Homo sapiens, UniProt Q9NZC4 1-300); details: protein: recombinant; tags: N-terminal GST; dsDNA, one strand shown
# T5 sequence: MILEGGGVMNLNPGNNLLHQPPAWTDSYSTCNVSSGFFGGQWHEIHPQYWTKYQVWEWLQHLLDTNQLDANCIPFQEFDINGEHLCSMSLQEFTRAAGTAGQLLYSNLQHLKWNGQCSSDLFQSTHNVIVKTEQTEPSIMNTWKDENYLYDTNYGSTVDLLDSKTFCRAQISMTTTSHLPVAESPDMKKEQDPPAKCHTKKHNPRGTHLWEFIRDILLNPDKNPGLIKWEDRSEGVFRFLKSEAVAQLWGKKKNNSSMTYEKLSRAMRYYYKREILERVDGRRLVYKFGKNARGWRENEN
# Summary of the method: as §1
# SPI1 = SPI1 (Homo sapiens, UniProt P17947 1-270); details: protein: recombinant; tags: N-terminal GST; dsDNA, one strand shown
# Summary of the method: as §1
# SPIB = SPIB (Homo sapiens, UniProt Q01892 1-262); details: protein: recombinant; tags: N-terminal GST; dsDNA, one strand shown
# Chain of SPIB (Q01892 whole entry): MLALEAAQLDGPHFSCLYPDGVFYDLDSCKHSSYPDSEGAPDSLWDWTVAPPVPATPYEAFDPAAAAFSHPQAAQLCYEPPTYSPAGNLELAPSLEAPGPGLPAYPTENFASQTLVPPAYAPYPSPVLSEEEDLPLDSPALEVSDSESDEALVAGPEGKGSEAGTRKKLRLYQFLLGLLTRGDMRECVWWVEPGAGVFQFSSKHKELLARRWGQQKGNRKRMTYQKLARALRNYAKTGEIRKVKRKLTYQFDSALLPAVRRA
# Summary of the method: as §1
# ELK3 = target: T6, ELK3 (Homo sapiens, UniProt P41970 1-407); details: protein: recombinant; tags: N-terminal GST; dsDNA, one strand shown
# T6 sequence: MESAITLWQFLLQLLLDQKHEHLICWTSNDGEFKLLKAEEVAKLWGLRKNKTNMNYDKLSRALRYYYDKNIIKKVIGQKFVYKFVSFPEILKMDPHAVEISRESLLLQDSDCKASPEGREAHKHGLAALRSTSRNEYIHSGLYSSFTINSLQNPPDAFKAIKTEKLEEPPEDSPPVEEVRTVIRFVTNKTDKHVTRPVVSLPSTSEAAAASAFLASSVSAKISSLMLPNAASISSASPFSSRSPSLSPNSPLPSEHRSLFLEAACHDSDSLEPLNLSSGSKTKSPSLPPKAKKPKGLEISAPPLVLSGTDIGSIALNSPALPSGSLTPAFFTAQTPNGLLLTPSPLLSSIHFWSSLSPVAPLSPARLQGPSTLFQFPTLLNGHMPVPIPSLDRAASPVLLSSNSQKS
# Summary of the method: as §1
# FEV = target: T7, FEV (Homo sapiens, UniProt Q99581 1-238); details: protein: recombinant; tags: N-terminal GST; dsDNA, one strand shown
# T7 sequence: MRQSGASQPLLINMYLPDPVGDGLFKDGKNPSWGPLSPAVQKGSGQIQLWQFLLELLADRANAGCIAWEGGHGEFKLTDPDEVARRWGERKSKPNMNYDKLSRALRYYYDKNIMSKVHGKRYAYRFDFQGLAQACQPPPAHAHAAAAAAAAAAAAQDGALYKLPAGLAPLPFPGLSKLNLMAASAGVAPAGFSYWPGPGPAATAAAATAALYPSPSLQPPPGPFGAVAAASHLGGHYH
# Summary of the method: as §1
# ETV5 = ETV5 (Homo sapiens, UniProt P41161 1-510); details: protein: recombinant; tags: N-terminal GST; dsDNA, one strand shown
# Chain of ETV5 (P41161 whole entry): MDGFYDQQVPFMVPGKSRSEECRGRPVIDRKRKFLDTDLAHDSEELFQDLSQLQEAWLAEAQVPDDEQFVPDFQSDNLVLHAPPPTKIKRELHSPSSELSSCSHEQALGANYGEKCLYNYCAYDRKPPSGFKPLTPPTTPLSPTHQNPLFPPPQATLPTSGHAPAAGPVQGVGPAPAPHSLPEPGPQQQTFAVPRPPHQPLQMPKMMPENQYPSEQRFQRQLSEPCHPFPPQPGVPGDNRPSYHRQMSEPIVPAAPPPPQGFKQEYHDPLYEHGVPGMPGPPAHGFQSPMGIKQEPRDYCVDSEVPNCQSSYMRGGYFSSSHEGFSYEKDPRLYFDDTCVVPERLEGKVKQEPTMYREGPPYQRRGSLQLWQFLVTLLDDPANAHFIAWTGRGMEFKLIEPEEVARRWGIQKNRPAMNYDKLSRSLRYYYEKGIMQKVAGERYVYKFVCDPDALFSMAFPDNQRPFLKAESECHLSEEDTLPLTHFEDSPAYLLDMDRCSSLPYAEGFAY
# Summary of the method: as §1
# HSF1 = HSF1 (Homo sapiens, UniProt Q00613 1-529); details: protein: recombinant; tags: N-terminal GST; chain copies: 3; dsDNA, one strand shown
# Chain of HSF1 (Q00613 whole entry): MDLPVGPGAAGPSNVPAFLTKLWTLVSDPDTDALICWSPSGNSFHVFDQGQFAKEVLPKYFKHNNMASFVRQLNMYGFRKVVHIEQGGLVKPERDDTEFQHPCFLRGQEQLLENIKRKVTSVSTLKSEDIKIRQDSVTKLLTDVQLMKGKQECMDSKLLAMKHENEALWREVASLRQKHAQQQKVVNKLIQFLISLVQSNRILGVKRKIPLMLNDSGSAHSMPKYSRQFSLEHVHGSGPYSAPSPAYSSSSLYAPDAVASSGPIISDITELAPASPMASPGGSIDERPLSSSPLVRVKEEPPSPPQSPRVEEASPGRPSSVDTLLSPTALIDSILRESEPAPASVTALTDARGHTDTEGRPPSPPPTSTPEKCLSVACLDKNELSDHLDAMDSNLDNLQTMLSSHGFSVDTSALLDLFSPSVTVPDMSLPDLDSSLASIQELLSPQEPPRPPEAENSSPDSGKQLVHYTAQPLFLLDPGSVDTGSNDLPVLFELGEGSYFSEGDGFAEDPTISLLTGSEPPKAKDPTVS
# Summary of the method: as §1
# SPIC = target: T8, SPIC (Homo sapiens, UniProt Q8N5J4 1-248); details: protein: recombinant; tags: N-terminal GST; dsDNA, one strand shown
# T8 sequence: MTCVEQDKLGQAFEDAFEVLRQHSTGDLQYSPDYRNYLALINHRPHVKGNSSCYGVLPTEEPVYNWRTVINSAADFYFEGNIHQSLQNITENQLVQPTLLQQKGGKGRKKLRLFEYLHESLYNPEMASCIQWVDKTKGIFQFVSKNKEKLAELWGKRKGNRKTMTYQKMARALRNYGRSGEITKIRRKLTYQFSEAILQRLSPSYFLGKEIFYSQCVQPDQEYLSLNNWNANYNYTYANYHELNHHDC
# Summary of the method: as §1
# ELF4 = ELF4 (Homo sapiens, UniProt Q99607 1-663); details: protein: recombinant; tags: N-terminal GST; dsDNA, one strand shown
# Chain of ELF4 (Q99607 whole entry): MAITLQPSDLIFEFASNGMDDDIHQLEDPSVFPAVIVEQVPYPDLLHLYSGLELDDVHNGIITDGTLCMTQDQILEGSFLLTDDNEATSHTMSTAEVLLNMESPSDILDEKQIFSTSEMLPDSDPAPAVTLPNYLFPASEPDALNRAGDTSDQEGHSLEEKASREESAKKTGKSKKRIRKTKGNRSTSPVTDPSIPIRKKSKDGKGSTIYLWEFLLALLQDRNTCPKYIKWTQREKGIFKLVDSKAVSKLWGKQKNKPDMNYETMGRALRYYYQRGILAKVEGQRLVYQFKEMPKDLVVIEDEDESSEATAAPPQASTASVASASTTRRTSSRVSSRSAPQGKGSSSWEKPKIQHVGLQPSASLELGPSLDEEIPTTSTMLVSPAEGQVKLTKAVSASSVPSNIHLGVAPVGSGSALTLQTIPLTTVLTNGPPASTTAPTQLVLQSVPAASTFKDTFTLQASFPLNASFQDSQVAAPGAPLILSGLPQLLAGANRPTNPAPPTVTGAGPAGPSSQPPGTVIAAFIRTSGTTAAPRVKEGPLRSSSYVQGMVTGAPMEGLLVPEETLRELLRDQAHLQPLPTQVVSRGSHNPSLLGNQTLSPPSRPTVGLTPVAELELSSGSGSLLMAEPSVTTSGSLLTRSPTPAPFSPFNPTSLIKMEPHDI
# Summary of the method: as §1
# ELK4 = target: T9, ELK4 (Homo sapiens, UniProt P28324-2 1-405); details: protein: recombinant; tags: N-terminal GST; dsDNA, one strand shown
# T9 sequence: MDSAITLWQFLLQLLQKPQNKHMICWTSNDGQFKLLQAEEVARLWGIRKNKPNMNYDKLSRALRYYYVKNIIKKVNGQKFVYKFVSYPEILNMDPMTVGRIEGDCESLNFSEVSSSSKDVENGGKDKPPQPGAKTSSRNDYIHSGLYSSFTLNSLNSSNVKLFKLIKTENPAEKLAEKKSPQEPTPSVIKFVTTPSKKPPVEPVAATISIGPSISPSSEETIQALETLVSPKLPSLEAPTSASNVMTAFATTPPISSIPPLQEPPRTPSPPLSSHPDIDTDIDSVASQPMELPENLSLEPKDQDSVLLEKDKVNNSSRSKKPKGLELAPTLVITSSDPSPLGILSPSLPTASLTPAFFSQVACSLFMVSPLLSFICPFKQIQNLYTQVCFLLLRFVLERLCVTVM
# Summary of the method: as §1
# ETV2 = target: T10, ETV2 (Homo sapiens, UniProt O00321 1-342); details: protein: recombinant; tags: N-terminal GST; dsDNA, one strand shown
# T10 sequence: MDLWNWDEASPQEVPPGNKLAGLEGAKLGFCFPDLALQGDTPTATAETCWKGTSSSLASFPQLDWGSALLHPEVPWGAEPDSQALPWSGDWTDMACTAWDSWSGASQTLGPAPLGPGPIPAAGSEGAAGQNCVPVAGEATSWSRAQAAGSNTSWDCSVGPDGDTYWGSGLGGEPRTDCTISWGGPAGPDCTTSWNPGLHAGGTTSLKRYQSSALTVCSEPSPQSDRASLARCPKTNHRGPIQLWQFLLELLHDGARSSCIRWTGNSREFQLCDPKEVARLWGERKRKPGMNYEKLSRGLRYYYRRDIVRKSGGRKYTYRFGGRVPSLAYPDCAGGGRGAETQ
# Summary of the method: as §1
# ELF3 = target: T11, ELF3 (Homo sapiens, UniProt P78545 1-371); details: protein: recombinant; tags: N-terminal GST; dsDNA, one strand shown
# T11 sequence: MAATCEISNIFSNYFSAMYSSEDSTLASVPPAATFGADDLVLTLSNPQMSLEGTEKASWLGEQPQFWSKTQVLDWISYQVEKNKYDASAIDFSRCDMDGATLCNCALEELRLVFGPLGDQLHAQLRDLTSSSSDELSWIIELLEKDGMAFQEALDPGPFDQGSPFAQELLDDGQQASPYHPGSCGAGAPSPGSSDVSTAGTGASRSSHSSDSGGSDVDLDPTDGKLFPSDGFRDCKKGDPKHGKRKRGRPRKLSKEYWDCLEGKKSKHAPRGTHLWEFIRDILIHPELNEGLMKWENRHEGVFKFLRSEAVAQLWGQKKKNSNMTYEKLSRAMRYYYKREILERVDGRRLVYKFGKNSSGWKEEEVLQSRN
# Summary of the method: as §1
# CRX = CRX (Homo sapiens, UniProt O43186 1-299); details: protein: recombinant; tags: N-terminal GST; dsDNA, one strand shown
# Chain of CRX (O43186 whole entry): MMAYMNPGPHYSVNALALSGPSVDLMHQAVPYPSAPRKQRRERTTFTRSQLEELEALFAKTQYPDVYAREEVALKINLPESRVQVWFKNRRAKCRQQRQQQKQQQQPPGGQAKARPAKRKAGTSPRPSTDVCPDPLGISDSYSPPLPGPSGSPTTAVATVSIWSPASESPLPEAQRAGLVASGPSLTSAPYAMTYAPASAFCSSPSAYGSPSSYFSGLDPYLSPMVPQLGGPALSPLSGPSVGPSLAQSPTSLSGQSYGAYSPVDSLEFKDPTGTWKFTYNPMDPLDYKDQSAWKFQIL
# Summary of the method: as §1
# ETV1 = ETV1 (Homo sapiens, UniProt P50549 1-477); details: protein: recombinant; tags: N-terminal GST; dsDNA, one strand shown
# Chain of ETV1 (P50549 whole entry): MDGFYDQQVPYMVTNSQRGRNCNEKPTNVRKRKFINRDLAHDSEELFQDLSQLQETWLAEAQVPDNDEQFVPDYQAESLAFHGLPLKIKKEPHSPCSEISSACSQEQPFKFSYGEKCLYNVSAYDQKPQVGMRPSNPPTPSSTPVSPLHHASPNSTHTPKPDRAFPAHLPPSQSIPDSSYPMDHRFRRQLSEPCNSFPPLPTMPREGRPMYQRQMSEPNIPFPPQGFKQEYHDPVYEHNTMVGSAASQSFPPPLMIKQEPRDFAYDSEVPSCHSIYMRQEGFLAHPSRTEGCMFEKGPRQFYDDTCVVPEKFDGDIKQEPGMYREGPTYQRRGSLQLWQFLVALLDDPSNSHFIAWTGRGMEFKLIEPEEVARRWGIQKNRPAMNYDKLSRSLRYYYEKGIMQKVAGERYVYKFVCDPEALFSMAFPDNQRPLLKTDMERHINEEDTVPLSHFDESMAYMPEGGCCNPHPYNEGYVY
# Summary of the method: as §1
sequence,measurement,setting,value
AAACCA,binding signal,FLI1,"1.13 fold enrichment (6-mer frequency, TF over GST control)"
same,binding signal,ELK1,"1.11 fold enrichment (6-mer frequency, TF over GST control)"
same,binding signal,GABPA,"1.14 fold enrichment (6-mer frequency, TF over GST control)"
same,binding signal,ERG,"1.19 fold enrichment (6-mer frequency, TF over GST control)"
same,binding signal,ELF1,"1.18 fold enrichment (6-mer frequency, TF over GST control)"
same,binding signal,EHF,"1.17 fold enrichment (6-mer frequency, TF over GST control)"
same,binding signal,SPI1,"1.07 fold enrichment (6-mer frequency, TF over GST control)"
same,binding signal,SPIB,"1.16 fold enrichment (6-mer frequency, TF over GST control)"
same,binding signal,ELK3,"1.18 fold enrichment (6-mer frequency, TF over GST control)"
same,binding signal,FEV,"1.22 fold enrichment (6-mer frequency, TF over GST control)"
same,binding signal,ETV5,"1.15 fold enrichment (6-mer frequency, TF over GST control)"
same,binding signal,HSF1,"1.09 fold enrichment (6-mer frequency, TF over GST control)"
same,binding signal,SPIC,"1.16 fold enrichment (6-mer frequency, TF over GST control)"
same,binding signal,ELF4,"1.2 fold enrichment (6-mer frequency, TF over GST control)"
same,binding signal,ELK4,"1.26 fold enrichment (6-mer frequency, TF over GST control)"
same,binding signal,ETV2,"1.14 fold enrichment (6-mer frequency, TF over GST control)"
same,binding signal,ELF3,"1.17 fold enrichment (6-mer frequency, TF over GST control)"
same,binding signal,CRX,"1.14 fold enrichment (6-mer frequency, TF over GST control)"
same,binding signal,ETV1,"1.09 fold enrichment (6-mer frequency, TF over GST control)"
